Test results as given in PubChem BioAssay.
Activity calls are given as the source filed them.

Experiments:
[1] = small molecules captured by biotinylated probe aFSTL3 – biochemical, small-molecule microarray, fluorescence 635/667, stem cell growth factor project, primary screen (AID 1064); conditions: higher = more signal;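 further: measures binding of the biotinylated anti-FSTL3 antibody to printed compounds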
[2] = binders from COS7 lysate, DM2A8 probe, primary screen, torsin A project, cell lysate, small-molecule microarray, fluorescence 635/667 (AID 1065); conditions: higher = more signal, COS7 lysate expressing mutant human TOR1A
[3] = small molecules captured by biotinylated probe aFGF2 – biochemical, small-molecule microarray, fluorescence 635/667, stem cell growth factor project, primary screen (AID 1067); conditions: higher = more signal;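 further: measures binding of biotinylated aFGF2 protein to printed compounds on slides; z-score merges feature fluorescence and signal-to-noise across triplicate slides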
[4] = small molecules captured by biotinylated probe aFGF10 – biochemical, small-molecule microarray, fluorescence 635/667, stem cell growth factor project, primary screen (AID 1071); conditions: higher = more signal;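 further: score merges 667 nm spot intensity and signal to noise from triplicate slides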
[5] = molecular target: Neurogenic locus notch homolog protein 2 (Homo sapiens) (UniProt Q04721); experiment: small molecules binding Notch2 protein – biochemical, small-molecule microarray, 635 nm fluorescence, stem cell growth factors, primary screen (AID 1073); conditions: higher = more signal
[6] = molecular target: Pro-neuregulin-1, membrane-bound isoform (Homo sapiens) (UniProt Q02297); experiment: small molecules binding neuregulin-1 protein – biochemical, small-molecule microarray, fluorescence 635/667, psychiatric disease protein project, primary screen (AID 1075); conditions: NRG1 binding, 635 nm fluorescence, higher = more signal;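 further: score combines 667 nm spot fluorescence with signal to noise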
[7] = tested on: Neuregulin-1 EGF-like domain; experiment: small molecules binding NRG1 EGF domain – biochemical, small-molecule microarray, 635 nm fluorescence, primary screen (AID 1081); conditions: higher = more signal;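 further: binding of the protein to compounds printed on small-molecule microarray slides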
[8] = FRG1 expression reporter modulators in myotubes – cell-based, C2C12 myotubes, firefly/Renilla luciferase, luminescence, FRG1 inhibition for FSHD, primary screen (AID 1084); conditions: FRG1 promoter luciferase, higher = more signal, called active from +8 up or from −8 down
[9] = small molecules captured by biotinylated probe aFST – biochemical, small-molecule microarray, fluorescence 635/667, stem cell growth factor project, primary screen (AID 1086); conditions: higher = more signal;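 further: score merges 667 nm fluorescence with signal-to-noise of each printed compound spot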
[10] = binders of probe aHhip on microarray, primary screen, stem cell growth factor project, biochemical, small-molecule microarray, fluorescence 635/667 (AID 1087); conditions: higher = more signal;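 further: score merges spot fluorescence at 667nm with spot signal to noise ratio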
[11] = tested on: PRMT1 (protein arginine N-methyltransferase 1); experiment: small molecules binding arginine methyltransferase PRMT1 – biochemical, small-molecule microarray, 635 nm fluorescence, primary screen (AID 1088); conditions: higher = more signal;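 further: binding of Prmt1 protein to compounds spotted on small-molecule microarray slides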
[12] = growth effects on S. cerevisiae YJM789 – YJM789 clinical isolate, OD600, 24 h, basal, primary screen (AID 1089); conditions: higher = more signal, called active from +8 up or from −8 down;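 further: growth of clinical yeast isolate S. cerevisiae YJM 789 seeded 1000 cells per well; test concentration not given here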
[13] = S. pombe growth modifiers, basal conditions – strain 972, OD600, 24 h, no modulator, primary screen (AID 1090);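 further: basal condition with compound alone and no growth modifier present; test concentration not given here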; conditions: S. pombe 972 growth, higher = more signal, called active from +8 up or from −8 down
[14] = budding yeast growth modifiers under rapamycin – strain BY4716, OD600, 96 h, primary screen (AID 1091); further: test concentration not given here; conditions: S. cerevisiae BY4716 + rapamycin, higher = more signal, called active from +8 up or from −8 down
[15] = molecular target: Torsin-1A-interacting protein 2 (Homo sapiens) (UniProt Q8NFQ8); experiment: small molecules binding lysate-expressed LULL1 – cell lysate, human LULL1 lysate, 635/667 nm fluorescence, primary screen (AID 1092); conditions: small-molecule microarray, hLULL1 lysate binding, 635 nm fluorescence; higher = more signal;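 further: probe is lysate of COS7 cells overexpressing human LULL1; score merges per-feature 667 nm fluorescence with signal-to-noise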
[16] = optical density change of DRC41 E. coli – strain DRC41, OD650, 24 h, E. coli filamentation project, primary screen (AID 1093);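 further: MC1000 strain lacking acrAB efflux and sulA so SOS filamentation is blocked; test concentration not given here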; conditions: E. coli DRC41 growth, higher = more signal, called active from +8 up or from −8 down
[17] = probe aLefty2 binding to arrayed compounds – biochemical, biotinylated probe, 635/667 nm fluorescence, primary screen (AID 1094); conditions: small-molecule microarray, higher = more signal;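 further: score merges spot fluorescence near 667 nm with spot signal-to-noise ratio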
[18] = tested on: Noggin (protein binding on small-molecule microarray); experiment: small molecules binding Noggin protein – biochemical, 635/667 nm fluorescence, primary screen (AID 1095); conditions: 635 nm fluorescence, higher = more signal;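 further: score merges 667 nm feature fluorescence with signal to noise over triplicate slides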
[19] = molecular target: Neurogenic locus notch homolog protein 3 (Homo sapiens) (UniProt Q9UM47); experiment: small molecules binding NOTCH3 protein – biochemical, 635/667 nm fluorescence, primary screen (AID 1096); conditions: small-molecule microarray, 635 nm fluorescence, higher = more signal
[20] = probe aEGFR binding to arrayed compounds – biochemical, biotinylated probe, 635/667 nm fluorescence, primary screen (AID 1097); conditions: small-molecule microarray, higher = more signal;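 further: probe is a biotinylated anti-EGFR antibody binding compounds printed on slides; score combines fluorescence near 667 nm and signal to noise of each spot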

Chain of Torsin-1A-interacting protein 2 (Homo sapiens) (Q8NFQ8 whole entry, looked up): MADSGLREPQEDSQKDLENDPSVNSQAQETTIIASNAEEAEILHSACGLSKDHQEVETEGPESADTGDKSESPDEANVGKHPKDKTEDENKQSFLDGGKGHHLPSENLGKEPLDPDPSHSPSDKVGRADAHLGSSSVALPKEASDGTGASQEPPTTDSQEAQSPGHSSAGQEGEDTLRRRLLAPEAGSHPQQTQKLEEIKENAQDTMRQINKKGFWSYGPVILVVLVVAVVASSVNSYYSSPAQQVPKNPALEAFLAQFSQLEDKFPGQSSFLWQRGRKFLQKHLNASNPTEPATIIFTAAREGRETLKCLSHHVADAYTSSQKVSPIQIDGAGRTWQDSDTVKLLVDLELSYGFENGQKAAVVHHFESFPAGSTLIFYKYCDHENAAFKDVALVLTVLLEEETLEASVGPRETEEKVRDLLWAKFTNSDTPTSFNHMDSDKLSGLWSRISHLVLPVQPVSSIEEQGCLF
Chain of Neurogenic locus notch homolog protein 3 (Homo sapiens) (Q9UM47 whole entry, looked up): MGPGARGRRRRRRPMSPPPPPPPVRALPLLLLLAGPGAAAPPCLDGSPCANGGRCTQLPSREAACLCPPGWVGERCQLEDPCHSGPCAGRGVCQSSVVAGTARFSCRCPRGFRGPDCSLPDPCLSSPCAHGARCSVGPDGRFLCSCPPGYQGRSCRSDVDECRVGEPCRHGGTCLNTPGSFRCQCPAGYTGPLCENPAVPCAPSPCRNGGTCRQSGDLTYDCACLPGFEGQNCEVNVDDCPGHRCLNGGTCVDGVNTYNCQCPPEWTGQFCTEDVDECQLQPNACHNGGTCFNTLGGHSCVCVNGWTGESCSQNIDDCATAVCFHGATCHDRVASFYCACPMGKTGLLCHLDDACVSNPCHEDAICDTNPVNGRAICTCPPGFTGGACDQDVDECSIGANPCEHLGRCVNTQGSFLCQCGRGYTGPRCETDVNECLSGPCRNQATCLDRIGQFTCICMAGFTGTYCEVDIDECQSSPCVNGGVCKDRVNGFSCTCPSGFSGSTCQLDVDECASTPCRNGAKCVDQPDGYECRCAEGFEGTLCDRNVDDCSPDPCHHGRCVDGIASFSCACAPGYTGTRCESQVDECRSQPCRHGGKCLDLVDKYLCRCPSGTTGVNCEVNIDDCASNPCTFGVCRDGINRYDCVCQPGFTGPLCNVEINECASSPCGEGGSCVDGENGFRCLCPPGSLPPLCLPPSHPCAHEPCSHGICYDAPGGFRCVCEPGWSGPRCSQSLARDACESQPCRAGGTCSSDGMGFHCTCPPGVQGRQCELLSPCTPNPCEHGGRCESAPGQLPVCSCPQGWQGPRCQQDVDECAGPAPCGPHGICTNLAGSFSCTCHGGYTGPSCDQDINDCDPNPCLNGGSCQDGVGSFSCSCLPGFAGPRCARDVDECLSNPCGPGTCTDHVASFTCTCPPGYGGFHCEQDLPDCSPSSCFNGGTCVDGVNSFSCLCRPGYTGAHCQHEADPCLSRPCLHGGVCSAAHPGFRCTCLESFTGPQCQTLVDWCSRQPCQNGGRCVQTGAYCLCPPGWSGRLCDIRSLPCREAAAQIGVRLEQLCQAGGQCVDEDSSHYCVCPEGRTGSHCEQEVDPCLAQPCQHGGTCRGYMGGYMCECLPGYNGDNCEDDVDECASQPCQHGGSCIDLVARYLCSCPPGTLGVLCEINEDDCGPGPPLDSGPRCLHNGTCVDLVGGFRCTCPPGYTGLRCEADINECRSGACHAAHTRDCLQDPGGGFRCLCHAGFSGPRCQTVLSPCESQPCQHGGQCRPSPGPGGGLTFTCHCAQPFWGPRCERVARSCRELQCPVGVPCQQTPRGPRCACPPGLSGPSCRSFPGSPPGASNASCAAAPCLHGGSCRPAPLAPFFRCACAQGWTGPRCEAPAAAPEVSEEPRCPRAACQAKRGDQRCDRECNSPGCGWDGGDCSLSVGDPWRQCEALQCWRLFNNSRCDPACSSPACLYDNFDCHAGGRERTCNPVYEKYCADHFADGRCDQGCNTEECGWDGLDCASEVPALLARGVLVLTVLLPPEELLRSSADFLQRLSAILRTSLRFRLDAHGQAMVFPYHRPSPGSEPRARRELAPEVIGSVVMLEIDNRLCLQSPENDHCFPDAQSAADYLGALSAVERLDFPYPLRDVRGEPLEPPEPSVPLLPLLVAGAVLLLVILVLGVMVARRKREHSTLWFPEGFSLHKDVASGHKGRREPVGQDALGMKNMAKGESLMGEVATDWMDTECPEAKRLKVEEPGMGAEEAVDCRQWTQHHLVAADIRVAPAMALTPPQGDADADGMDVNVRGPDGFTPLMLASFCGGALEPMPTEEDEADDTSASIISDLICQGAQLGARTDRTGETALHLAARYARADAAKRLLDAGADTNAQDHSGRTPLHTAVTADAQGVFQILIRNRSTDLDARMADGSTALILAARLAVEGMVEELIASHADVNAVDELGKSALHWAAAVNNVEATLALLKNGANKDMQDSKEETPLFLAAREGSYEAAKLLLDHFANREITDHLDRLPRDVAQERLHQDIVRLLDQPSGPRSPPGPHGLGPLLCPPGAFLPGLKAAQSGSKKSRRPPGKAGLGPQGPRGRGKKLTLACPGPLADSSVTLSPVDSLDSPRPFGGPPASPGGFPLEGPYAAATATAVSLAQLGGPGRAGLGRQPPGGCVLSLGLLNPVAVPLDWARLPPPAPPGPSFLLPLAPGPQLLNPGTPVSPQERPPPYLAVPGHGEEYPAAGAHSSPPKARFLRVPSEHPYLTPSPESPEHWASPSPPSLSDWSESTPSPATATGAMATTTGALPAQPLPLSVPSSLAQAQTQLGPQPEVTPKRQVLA
Chain of Pro-neuregulin-1, membrane-bound isoform (Homo sapiens) (Q02297 whole entry, looked up, the tested form may be a part, canonical isoform): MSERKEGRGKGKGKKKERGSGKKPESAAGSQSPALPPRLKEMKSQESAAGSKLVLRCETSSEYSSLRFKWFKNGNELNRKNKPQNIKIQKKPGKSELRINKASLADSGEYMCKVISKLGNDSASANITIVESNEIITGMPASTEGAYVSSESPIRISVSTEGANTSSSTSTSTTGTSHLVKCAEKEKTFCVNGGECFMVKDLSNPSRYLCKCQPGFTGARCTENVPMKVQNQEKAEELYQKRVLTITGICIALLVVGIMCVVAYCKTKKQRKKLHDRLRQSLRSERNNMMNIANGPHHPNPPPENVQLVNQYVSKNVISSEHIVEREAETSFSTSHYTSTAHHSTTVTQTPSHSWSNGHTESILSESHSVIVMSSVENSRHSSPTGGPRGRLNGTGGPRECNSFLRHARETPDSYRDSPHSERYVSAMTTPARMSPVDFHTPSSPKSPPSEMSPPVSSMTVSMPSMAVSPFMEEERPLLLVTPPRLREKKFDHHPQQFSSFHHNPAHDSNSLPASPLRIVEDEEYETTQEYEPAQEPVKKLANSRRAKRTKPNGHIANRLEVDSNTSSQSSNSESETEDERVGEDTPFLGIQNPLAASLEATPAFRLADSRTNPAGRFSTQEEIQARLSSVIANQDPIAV

| SMILES | composite z-score [1] | composite z-score [2] | composite z-score [3] | composite z-score [4] | composite z-score [5] | composite z-score [6] | composite z-score [7] | z-score [8] | composite z-score [9] | composite z-score [10] | composite z-score [11] | z-score [12] | z-score [13] | z-score [14] | composite z-score [15] | z-score [16] | composite z-score [17] | composite z-score [18] | composite z-score [19] | composite z-score [20] |
| --- | --- | --- | --- | --- | --- | --- | --- | --- | --- | --- | --- | --- | --- | --- | --- | --- | --- | --- | --- | --- |
| C=C(CCCC)C(=O)CC[C@H](OC(C)=O)c1cccc(OCCO)c1 | 0.137 | -0.475 | -0.148 | -0.177 | -1.47 | -0.331 | -0.159 | 0.818 (inactive) | -0.463 | -0.137 | 0.554 | 0.292 (inactive) | -1.84 (inactive) | -0.303 (inactive) | -0.348 | 0.787 (inactive) | -0.215 | -0.848 | -0.216 | -0.363 |
| CN1C(=O)C2C=CC(C(O)C3CC=CCC3)N(NC(=O)OC(C)(C)C)C2C1=O (stereo not given) | -0.138 | 0.23 | 0.218 | 0.752 | 1.29 | 1.64 | 1.21 | 2.23 (inactive) | 0.879 | -0.0296 | 1.14 | 0.0125 (inactive) | 0.826 (inactive) | 0.259 (inactive) | 3.54 | -1.16 (inactive) | -0.0379 | 0.532 | 0.95 | -0.0197 |
| COc1ccc(C(=O)Nc2ccc(CN3C(=O)[C@@]4(O[C@@H](CCn5cc([C@H](O)c6ccccc6)nn5)[C@H]([Si](C)(C)c5ccc(OC)cc5)[C@H]4C)c4ccccc43)cc2)cc1 | -0.197 | 0.315 | 0.484 | -0.164 | -0.244 | 0.258 | 1.05 | -2.48 (inactive) | 0.217 | -0.0391 | 1.46 | 0.188 (inactive) | -0.807 (inactive) | 1.66 (inactive) | 1.11 | -0.351 (inactive) | -0.136 | 0.323 | 0.378 | -0.134 |
| COc1cc2c(cc1OC)CN(C(=O)[C@@H]1[C@H]3C(=O)O[C@H](c4ccccc4)[C@H](c4ccccc4)N3[C@H](c3ccc(O)cc3)[C@@]13C(=O)Nc1ccc(C#CC4(O)CCCCCC4)cc13)CC2 | -1.38 | 0.75 | -0.0197 | 0.763 | 1.18 | 1.73 | 1.35 | 0.651 (inactive) | 0.0629 | -0.274 | 1.55 | 0.739 (inactive) | -0.0727 (inactive) | 0.257 (inactive) | 3.46 | 0.395 (inactive) | -0.232 | 1.59 | 1.08 | 0.0685 |
| NC(=O)[C@@H]1[C@H]2C(=O)O[C@H](c3ccccc3)[C@H](c3ccccc3)N2[C@H](c2ccc(O)cc2)[C@@]12C(=O)Nc1ccc(C#CC3(O)CCCCCC3)cc12 | 0.372 | 0.167 | 0.0075 | 0.244 | 0.0065 | 0.959 | 1.42 | 0.854 (inactive) | -0.0686 | -0.0645 | 0.454 | 0.505 (inactive) | -0.133 (inactive) | 0.639 (inactive) | 2.14 | -0.441 (inactive) | -0.072 | -0.6 | -0.395 | -0.178 |
| CN(C)CCCNC(=O)[C@@]1(c2ccc([N+](=O)[O-])cc2)CC(=O)N(C2CCCCC2)[C@@H]1c1ccc(CO)cc1I | 0.284 | 1.05 | -0.087 | -0.0752 | -0.0551 | 0.314 | 1.34 | -0.635 (inactive) | -0.364 | -0.266 | 1.07 | -1.13 (inactive) | -20.1 (active) | -3.11 (inactive) | 1.84 | -0.112 (inactive) | -0.147 | 0.331 | 0.215 | -0.0679 |
| C=CC[C@@]1(C(=O)N(C)C)N=C(c2ccc(OCCCO)cc2)O[C@@H]1c1ccccc1N=[N+]=[N-] | 1.12 | 1.72 | 0.0732 | 0.622 | 0.984 | 1.52 | 1.29 | 2.35 (inactive) | 1.21 | 0.011 | 1.55 | -0.431 (inactive) | -0.0481 (inactive) | -0.0865 (inactive) | 3.57 | 0.724 (inactive) | 0.193 | 1.07 | 1.06 | 0.276 |
| COCCOC(=O)N1C(=O)[C@@]2(c3cc(C#Cc4ccc(OC)cc4)ccc31)[C@H](c1ccccc1OCCO)N1[C@H](c3ccccc3)[C@H](c3ccccc3)OC(=O)[C@H]1[C@@H]2C(=O)N1CCN(c2ncccn2)CC1 | -0.173 | 0.489 | -0.0336 | 0.619 | 0.568 | 0.4 | 1.23 | -1.23 (inactive) | 0.172 | -0.0618 | 1.35 | 3.34 (inactive) | 1.95 (inactive) | 7.23 (inactive) | 2.22 | 0.579 (inactive) | -0.115 | 0.936 | 0.836 | -0.058 |
| C=CC[C@]1(C(=O)NCCCOC)N=C(c2ccc(OCCCO)cc2)O[C@H]1c1ccccc1N=[N+]=[N-] | 0.149 | -0.0693 | 0.119 | 0.751 | 1.39 | 0.94 | 0.989 | 0.665 (inactive) | 1.18 | -0.192 | 1.55 | -0.707 (inactive) | -0.688 (inactive) | 1.47 (inactive) | 3.48 | 0.421 (inactive) | 0.0482 | 0.444 | 0.935 | -0.265 |
| COCCn1c(C(=O)N2CCCC2)cc2c1C[C@H]1CN(C(=O)c3ccccc3)[C@@](Cc3ccc(F)cc3)(C(=O)OC)[C@@H]21 | 0.123 | 0.214 | 0.24 | 0.252 | 1.41 | 1.81 | 0.997 | 2.89 (inactive) | 0.77 | 0.0078 | 1.12 | -0.339 (inactive) | 0.0582 (inactive) | -0.0799 (inactive) | 3.84 | -0.191 (inactive) | 0.166 | 0.126 | 0.583 | 0.0843 |
